Inconclusive results are not listed. Where a call stands in place of a potency, no number is given. The source made the active and inactive calls. Calls follow the shape of the dose curve; as a rule, active = well fitted cell-killing curve with a large enough effect; inconclusive = small, poorly fitted or top-dose-only effect; inactive = flat fitted curve, though single readings scatter.

The nature of this assay: Cell Viability - Renal Proximal Tubule (AID 545). Also: nearly all actives have a fitted effect of over 40% in size. As to conditions: renal proximal tubule cells viability, primary cells of rat origin; series mostly up to 91.7 µM. The text has this:
NIH Chemical Genomics Center [NCGC]
NIH Molecular Libraries Screening Centers Network [MLSCN]
National Institutes of Environmental Health Sciences [NIEHS]
National Toxicology Program [NTP]
We have developed a 1536-well cell-based assay for quantitative high throughput screening (qHTS) against a number of cell lines to determine in vitro cytotoxicity of small molecules. This particular assay uses the renal proximal tubule cells which are derived from normal kidney cells freshly isolated from rat.
NCGC Assay Protocol Summary:
The CellTiter-Glo luminescent cell viability assay (Promega) is a homogeneous method to measure the number of viable cells in culture. The end point readout of this assay is based on quantitation of intracellular ATP, an indicator of metabolic activity, using the luciferase reaction. Luciferase catalyzes the oxidation of beetle Luciferin to oxyluciferin and light in the presence of ATP. The luminescent signal is proportional to amount of ATP present.
Using the CellTiter-Glo luminescent cell viability assay, the amount of cellular ATP was measured in the renal proximal tubule cells with complete culture medium following compound treatment for 40 hours. The assay was performed in opaque white Kalypsys 1536-well plates. In the screen, tamoxifen and doxorubicin were used as positive controls. Library compounds were measured for their ability to cause acute toxicity in the cell line, as reflected by a decrease in intracellular ATP levels, in a concentration-dependent manner. […] AC50 values were determined from concentration-response data modeled with the standard Hill equation.
qHTS protocol for CellTiter Glo renal proximal tubule cell assay
[Step] [Parameter] [Value] [Description]
1. Reagent; 5 uL; 1000 renal proximal tubule cells/well
2. Time; 5 hr; 37 °C incubation
4. Controls; 23 nL; Tamoxifen 0.34 uM to 100 uM & Doxorubicin 0.02 nM to 100 uM
5. Time; 40 hr; 37 °C incubation
6. Reagent; 5 uL; CellTiter Glo reagent
7. Time; 20 min; Room Temperature
8. Detection; Luminescence; Viewlux plate reader
Keywords: cell viability, cytotoxicity, renal proximal tubule cells, luminescence, NTPHTS, NTPHTS_NCGC, NIEHS, EPA, DSSTox, MLSMR, MLSCN, NIH Roadmap, qHTS, NCGC
Take `CCCCC(=O)N(C)C`: the Potency entry is “inactive”.

In the case of `S=C([S-])NCCNC(=S)[S-].[Zn+2]`, the Potency result was “inactive”.

As to `Cc1ccc2ncccc2c1`, the Potency entry was “inactive”.

As for `Cc1cscn1`, the Potency entry is “inactive”.

In the case of `Nc1ccc(Cl)cc1[N+](=O)[O-]`, the Potency entry is “inactive”.

`Cc1cc(C)cc(O)c1`: the Potency entry is “inactive”.

Regarding `CCCCCCC=O`, the Potency entry is “inactive”.

Regarding `Cc1cc(C2(c3cc(C)c(O)cc3C)OS(=O)(=O)c3ccccc32)c(C)cc1O`, the Potency entry was “inactive”.

For `c1ccsc1`, the Potency result is “inactive”.

For `OC/C(Br)=C(\Br)CO`, the Potency result is “inactive”.

For `CCCCC(C=O)CC` (stereo not given), the Potency result was “inactive”.

In the case of `Cc1ccc2ccccc2c1[N+](=O)[O-]`, the Potency result is “inactive”.

`COc1ccccc1[N+](=O)[O-]`: the Potency result is “inactive”.

For the compound `Cc1ccc(C#N)cc1`, the Potency entry was “inactive”.

On to `O=c1[nH][nH]c(=O)c2cc([N+](=O)[O-])ccc12`, for which the Potency entry is “inactive”.

For `CCCCCCCCC/C=C/CC1CC(=O)OC1=O` (stereo not given), the Potency result was “inactive”.

In the case of `O=Cc1c(Cl)cccc1Cl`, the Potency result was “inactive”.

Turning to `CCc1ccccc1O`, the Potency result is “inactive”.

On to `CNC(=O)c1ccccc1`, for which the Potency entry was “inactive”.

Turning to `CCOCCO`, the Potency entry was “inactive”.

Turning to `O=C1OC(=O)c2cc([N+](=O)[O-])ccc21`, the Potency entry is “inactive”.

With `FB(F)F`, the Potency entry was “inactive”.

For the compound `O=C1OC(=O)c2c(Cl)c(Cl)c(Cl)c(Cl)c21`, the Potency result was “inactive”.

As for `CO[Si](CCCNCCC[Si](OC)(OC)OC)(OC)OC`, the Potency entry was “inactive”.

`O=C1OC(=O)c2c(Br)c(Br)c(Br)c(Br)c21`: the Potency result is “inactive”.

Take `CC/C=C1/OC(=O)c2ccccc21`: the Potency result is “inactive”.

Take `OCCO`: the Potency result was “inactive”.

Regarding `CCCCOCCOCCSC#N`, the Potency result was “inactive”.

For the compound `C1CCOC1`, the Potency result was “inactive”.

Consider `CC(N)CN` (stereo not given), for which the Potency result was “inactive”.

Consider `Nc1nc(CC(=O)O)cs1`, for which the Potency result was “inactive”.

Regarding `C=C(C)C(=O)OCCCCCC`, the Potency entry was “inactive”.

Turning to `CCC(=O)/C=C/C1C(C)=CCCC1(C)C` (stereo not given), the Potency result was “inactive”.

With `CC(=O)c1cc(C)oc1C`, the Potency entry is “inactive”.

As to `O=[N+]([O-])c1ccc(Cl)cc1Cl`, the Potency entry is “inactive”.

`CCCCC(CC)COC(=O)CCCCC(=O)OCC(CC)CCCC` (stereo not given): the Potency entry is “inactive”.

Take `CC(O)CC(C)O` (stereo not given): the Potency result is “inactive”.

Turning to `CCN(C(=O)N(CC)c1ccccc1)c1ccccc1`, the Potency result was “inactive”.

For the compound `O=[N+]([O-])c1ccc(NCCO)c(OCCO)c1`, the Potency result was “inactive”.

Consider `O=Cc1ccc(C(=O)O)cc1`, for which the Potency entry was “inactive”.

Source of the values: PubChem BioAssay (NCATS).
